Experimental data published in ChEMBL document CHEMBL1157539, “Thousands of chemical starting points for antimalarial lead identification” (Nature, 2010).

Tests used:
Assay type in all cases: functional
[1] = tested on: Plasmodium falciparum; assay: GSK_TCMDC: Inhibition of Plasmodium falciparum 3D7 in whole red blood cells, using parasite LDH activity as an index of growth. Test compounds present at 2uM
[2] = tested on: Plasmodium falciparum; assay: GSK_TCMDC: Inhibition of Plasmodium falciparum Dd2 in whole red blood cells, using parasite LDH activity as an index of growth. Test compounds present at 2uM
[3] = tested on: HepG2; assay: GSK_TCMDC: Percent inhibition of human HepG2 cell line. Test compounds present at 10uM.

SMILES	Inhibition [1]	Inhibition [2]	Inhibition [3]
COc1ccc2[nH]ccc(=NN=Cc3ccccc3)c2c1	100%	99%	0%
COc1ccc2nccc([C@@H](O)CN3CCC(NCc4cc5ccccc5o4)CC3)c2c1.O=C(O)C(=O)O	96%	72%	17%
CN(C)CCCNCc1cn(S(=O)(=O)c2ccccc2Cl)c2ccccc12.Cl	92%	71%	20%
CCCN(CCC)CCCNc1ccc(C(=O)Nc2ccc(OCC)cc2)cc1[N+](=O)[O-]	89%	2%	7%
COc1cc(C(=O)N2CCC(CCN3CCC4(CC3)CN(S(C)(=O)=O)c3ccccc34)CC2Cc2ccc(Cl)c(Cl)c2)cc(OC)c1OC.Cl (stereo not drawn)	100%	99%	29%
Nc1nc(N)c2c(Cc3ccccc3)cccc2n1	94%	3%	68%
Cc1ccc(C(C)C)c(Oc2ccc3nc(N)nc(N)c3c2)c1	96%	33%	61%
O=C(Cn1c(SCc2cccc(F)c2F)cc(=O)c2ccccc21)N(CCn1ccnc1)Cc1ccc(-c2ccc(C(F)(F)F)cc2)cc1	100%	94%	20%
Cn1cnnc1Sc1ccc(CN2CCOc3ccc(C4=CCCCC4)cc3C2)o1	98%	97%	1%
Cl.O=C(O)CCCN1CCCC(=C(c2ccccc2)c2ccccc2)C1	82%	2%	0%
Cc1cc(N[C@@H](CC(C)C)C(=O)Nc2ccccc2)nc(NCc2ccccc2C)n1.O=C(O)C(F)(F)F	100%	81%	21%
